Data published in the supplement of paper PMC12636033.
± gives the standard deviation of the averaged measurements. In all, about 33,000 sequences were measured (“E-score (rank enrichment, -0.5 to 0.5)”: median about -0.0075, highest 2% from about 0.23 on). The entries come from a sample that favours the highest values as a whole.

system: WT Max(13-93) synthetic (M65Nle); experiment: PBM 8-mer E-score (E-score (rank enrichment, -0.5 to 0.5)); higher = stronger preferential binding
Method: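 Protein binding microarray (universal PBM chip covering all 10-mers in fixed probe flanks) with chemically synthesized human Max(13-93) bHLH-LZ analogs (not full-length Max) bearing noncanonical residues (hArg, Tha, Aib, Nle at 65) and aromatic Cys staples. Read-out per 8-mer (and its reverse complement): E-score (rank-based enrichment, -0.5 to 0.5) and Z-score of median probe intensity.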

Sequence	PBM 8-mer E-score
CACGGTAG	-0.0473 ± 0.022
ATACCACA	0.159 ± 0.0088
CGGCAGTA	-0.142 ± 0.064
CATGTGTC	0.216 ± 0.053
GGCAGATA	0.116 ± 0.062
ATAAAGCA	0.264 ± 0.046
GGAAGCAC	0.0303 ± 0.0034
ACGTAAAA	0.0973 ± 0.0094
CACGAGTA	0.237 ± 0.0057
GGAGTGCC	-0.11 ± 0.012
AGCAGAAG	-0.0139 ± 0.09
TGTTTAAA	0.252 ± 0.09
TCAAATCA	0.0295 ± 0.016
AATACATT	0.132 ± 0.098
AATAATGA	0.259 ± 0.073
TACATGTA	0.308 ± 0.042
CTCGAATA	-0.174 ± 0.064
CGTTCGAC	-0.123 ± 0.034
TCATGTAA	0.148 ± 0.0053
GTTTCCAA	0.0481 ± 0.061
CCAAACCA	0.037 ± 0.03
CCGTTATA	0.132 ± 0.018
ACATATCA	0.252 ± 0.013

Sequence	PBM 8-mer E-score
CCATGTTC	-0.00628 ± 0.14
AAGTACAC	0.235 ± 0.075
AATGTATA	0.211 ± 0.048
TCGGGCCA	-0.185 ± 0.0072
ATGCACGA	0.172 ± 0.088
GTGGGGAA	0.205 ± 0.11
AAGCGGGT	-0.0582 ± 0.061
GTGGAGTA	-0.0124 ± 0.029
CTGTATTA	0.138 ± 0.0022
ATGTGCAG	0.0828 ± 0.0059
CTATGGTC	-0.0873 ± 0.11
AACGTAAT	0.248 ± 0.037
GTAATCAC	-0.0619 ± 0.076
GCTTTTCA	0.0385 ± 0.086
ACATCCGA	-0.16 ± 0.072
ACGTTATC	0.133 ± 0.013
CGCACTGA	-0.179 ± 0.032
AGCCTGAC	-0.0941 ± 0.14
GAGTCTTA	-0.0474 ± 0.024
AGATGACT	-0.172 ± 0.045
TATAAATA	0.208 ± 0.025
CCCCCCGA	-0.154 ± 0.12
ACATATAG	0.0953 ± 0.059

Sequence	PBM 8-mer E-score
CGATTTCC	-0.13 ± 0.008
TGCTTGAA	0.0947 ± 0.15
AGCGTGCA	0.285 ± 0.03
AAAAACAC	0.251 ± 0.05
CGACTAAA	-0.00903 ± 0.06
GAAAGCCA	-0.0183 ± 0.048
CGATTAGC	-0.18 ± 0.11
ATATTACA	0.197 ± 0.017
AATTACAA	0.251 ± 0.026
GACGTGCC	-0.0759 ± 0.054
CTGTGATA	-0.0471 ± 0.032
GTGCTTGA	-0.0248 ± 0.16
CATAACAG	0.125 ± 0.021
AGACGTGA	0.103 ± 0.038
CAGGTTCC	-0.228 ± 0.077
AAATGCAT	0.229 ± 0.035
AAAATGAC	0.174 ± 0.013
GTTTAAAA	0.0508 ± 0.026
CCGTGCAG	-0.0417 ± 0.026
CCAGGTAG	-0.0484 ± 0.088
CTGACCAA	-0.00243 ± 0.0086
AACGTGTA	0.26 ± 0.0055
TAGATTGA	-0.00515 ± 0.13

Sequence	PBM 8-mer E-score
CTTGCCCC	-0.0869 ± 0.1
CCTTTTCA	0.245 ± 0.15
GACCCCTA	-0.156 ± 0.13
GCAAAGGA	0.00898 ± 0.011
ATAATTTC	0.0565 ± 0.03
CACGAGAA	0.12 ± 0.075
ACGTTGTC	0.232 ± 0.011
GGTCCCAC	-0.0853 ± 0.11
ACGTGACC	0.298 ± 0.018
ACATAATA	0.288 ± 0.01
CCACGTAG	-0.0793 ± 0.044
GTCGCCGA	-0.0844 ± 0.015
CTCAAGAA	0.026 ± 0.0068
CATTCATA	0.243 ± 0.071
TCCTTTCA	0.177 ± 0.086
AACACATA	0.263 ± 0.084
CTTCTCCC	0.0392 ± 0.039
ACATTATA	0.158 ± 0.0021
CCGCACAA	-0.0967 ± 0.091
GCTCGCCA	-0.0485 ± 0.054
AGGGCTAT	-0.0385 ± 0.038
ACAACGTG	0.255 ± 0.089
AAACAAAG	0.114 ± 0.032

Sequence	PBM 8-mer E-score
GATACAAA	0.0639 ± 0.0017
AAGTGTAG	0.111 ± 0.079
AAGTGTCA	0.0618 ± 0.14
ACTAGTAA	0.256 ± 0.1
ACATACAG	0.219 ± 0.059
TCTTACCA	-0.0372 ± 0.041
ATGTGCGC	0.1696 ± 0.00066
CCATGATA	0.0793 ± 0.032
AATCCTGG	-0.171 ± 0.16
ACATGATC	0.241 ± 0.024
CTATAACC	0.0479 ± 0.05
ACCATGCT	0.277 ± 0.028
CCGAAACC	-0.199 ± 0.026
GTGAACAA	0.114 ± 0.0024
AAAGCATA	0.211 ± 0.026
AATAAAAG	0.206 ± 0.037
CGCGATGA	-0.0499 ± 0.057
CAAGCATG	0.24 ± 0.053
AAAAATAC	0.2 ± 0.033
CTATGTGC	0.0889 ± 0.047
AGAGACCG	-0.14 ± 0.044
